Experimental data published in PubChem BioAssay AID463173 (ICCB-Longwood Screening Facility, Harvard Medical School, 2010).
In all, about 52,000 compounds went through this assay and about 4,300 (8.3%) were called active. The sample as a whole holds a higher share of actives than the screen did. Unmarked numbers belong to inactive results. No stated cut-off is given here; in the data, active means survival mostly below about 52% (no sharp cut-off); inactive means mostly above about 56%.

system: DeltatarO mutant; experiment: S. aureus survival, RN4220 and DeltatarO strains – OD600, teichoic acid synthesis inhibitors, primary screen (AID 463173); details: S. aureus RN4220 wild type/DeltatarO growth, OD600, 18 h, active compounds read low, screened at 18.75 µg/mL (by protocol)

Compound	survival
COc1ccc2nc(NS(=O)(=O)c3ccc(C)cc3)c(Nc3cc(Cl)ccc3OC)nc2c1	22% (active)
Cc1ccc(N(C(=O)c2ccco2)C(C(=O)NC2CCCC2)c2ccc(N(C)C)cc2)c(C)c1 (centres undefined)	93%
COCCNC(=O)CCc1c(C)n(C)c2cc(-c3cc(OC)c(OC)c(OC)c3)nn2c1=O	25% (active)
CC(C)(SC1CC(=O)N(c2ccccc2)C1=O)C(N)C(=O)O (centres undefined)	98%
COc1ccc(CCNC(=O)CCS(=O)(=O)c2cc3c(cc2Cl)NC(=O)CO3)cc1OC	90%
CCC(Cn1nnc2ccccc2c1=O)NC(=O)Nc1ccccc1Cl (centres undefined)	85%
Cc1ccc2nc(NC(=O)CSc3[nH]c(=O)ncc3C)sc2c1	102%
CCN(CC)c1cc(C)c2cc(NC(=O)c3ccccc3Cl)ccc2n1	55%
Cc1ccc2c(Sc3ccccc3)c(C(=O)NCc3ccccc3F)[nH]c2c1	90%
CCOc1ccc(S(=O)(=O)NCCc2sc3nc(-c4ccc(F)cc4)nn3c2C)cc1	67%
CCOc1ccc(NC(=O)CCS(=O)(=O)c2cccc3nonc23)cc1	78%
COC(=O)c1c(NC(=O)c2cc3ccccc3c(=O)o2)sc2c1CCCC2	89%
CCc1ccc(CNC(=O)c2cc3c(=O)oc4ccc(C)cc4c3s2)cc1	82%
Cc1ccc(NC(=O)c2ccc(NC(=O)N3CCSc4ncccc43)cc2)cc1Cl	109%
CCc1ccc(S(=O)(=O)c2nnn3c2nc(NCc2ccccc2)c2cc(Cl)ccc23)cc1	86%
CC(C)CN(CC(C)C)c1nc(-c2ccc(Cl)cc2)nc2ccccc12	-1% (active)
O=c1c(NCc2cccs2)nccn1-c1ccccc1	68%
COc1ccc(/C=C\c2onc(C)c2S(=O)(=O)N2CCC(C(=O)Nc3cccc(OC)c3)CC2)cc1	97%
Cc1cc(C)n(-c2nc(C)c(C)c(=O)n2CC(=O)Nc2cccc([N+](=O)[O-])c2)n1	52% (active)
CCCCc1ccc(NC(=O)CSc2nc(=O)[nH]c3c2CCCC3)cc1	74%
CN1CCN(CCCNC(=O)c2cnn(-c3ccccc3)c2-n2cccc2)CC1	87%
Cc1ccc(C)c(OCc2nc3ccccc3n2C)c1	59%
CCOc1ccc(CCNC(=O)Cn2ccc3cc(S(=O)(=O)N4CCCCC4)ccc32)cc1	102%
CCCn1c2ccccc2c2cnn(CC(=O)NCCCN(Cc3ccccc3)C(C)C)c(=O)c21	88%
Cc1ccc(CSc2nc3ccncc3n2Cc2nc(-c3ccccc3C)oc2C)cc1	-4% (active)

Compound	survival
CCCOc1ccc(C(=O)Nc2ccc(-c3cc4ccccc4oc3=O)c(C)c2)cc1	71%
Cc1ccc(CCNC(=O)c2cc(-c3ccc(Cl)cc3)n[nH]2)cc1	69%
CC(C)(C)C1CCc2oc3ccc(NS(=O)(=O)c4cc(Cl)ccc4Cl)cc3c2C1 (centres undefined)	73%
Clc1ccccc1Cc1cn2cc(-c3ccccc3)nc2s1	63%
CCOC(=O)c1cc(-c2ccc(F)cc2)n(CCC(=O)Nc2ccccc2OC)c1C	101%
Cc1cccc(-c2noc(CN(C(C)C)S(=O)(=O)c3ccc(Br)cc3)n2)c1	45% (active)
Cc1c(Cl)cccc1NC(=O)Cn1nnc2sc3c(c2c1=O)CCCC3	75%
Cc1ccc2cccc(NC(=O)c3ccc(-c4cccc(Cl)c4Cl)o3)c2n1	55%
O=C(O)CSCCn1cccn1	93%
CCCCOc1ccc(C(=O)N2CCN(CCc3ccccn3)CC2)cc1	51%
COCC(=O)N1CCC(n2nnc3cc(F)ccc32)CC1	53%
CCC(=O)N1CCc2cc(Br)cc(S(=O)(=O)CCC(=O)NCCc3ccccc3)c21	91%
CCCCc1nc2ccccc2c(C(=O)O)c1C	75%
CSc1ncc(Cl)c(C(=O)Nc2nc3ccc(F)cc3s2)n1	98%
Cn1c(=O)n(C)c2cc(NS(=O)(=O)c3ccc(C(C)(C)C)cc3)c(NCc3ccccc3)cc21	43% (active)
Cc1ccc(C)c2sc(NC(=O)c3ccc(S(=O)(=O)N4CCCC4)cc3)nc12	25% (active)
COc1ccccc1CNC(=O)Nc1ccc2c(c1)N(C)C(=O)c1ccccc1S2	70%
CCCOc1ccc(-c2nonc2NC(=O)c2oc3ccc(C)cc3c2C)cc1OCCC	49%
Cc1ccc(NC(=O)CCN2C(=O)c3ccccc3Sc3ncccc32)cc1	66%
CCN(CC)S(=O)(=O)c1ccc2c(c1)nc(CN(C)C(=O)c1cccc(Cl)c1)n2C	71%
CN1CCc2c(sc(N)c2C(=O)O)C1	80%
CCCN(C(=O)c1cc2c(s1)-c1c(C)cccc1OC2)c1ccc(OCC)cc1	98%
CCC(c1nnnn1CCOC)N1CCN(c2cccc(C(F)(F)F)c2)CC1 (centres undefined)	107%
COc1cccc(NC(=O)c2cc(CN3CCOCC3)on2)c1	88%
Cc1cc(Cl)ccc1-n1c(CCC(=O)O)ccc1-c1cccs1	47% (active)

Compound	survival
Cc1ccc2[nH]c(=O)c(CN(CC3COCCO3)C(=O)Nc3ccccc3F)cc2c1 (centres undefined)	96%
Cc1ccc(NCc2cc3cc4c(cc3n(CC(=O)Nc3ccc(F)cc3F)c2=O)OCCO4)cc1	70%
Cc1ccc(NC(=O)N2CCN(c3cc(-c4noc(C)n4)ccc3C)CC2)c(C)c1	88%
COc1ccccc1OC(C)C(=O)N1CCC(c2nc3ccccc3s2)CC1 (centres undefined)	2% (active)
Cc1cc(C)c2c(-n3cccc3)c(C(=O)NCCc3ccccc3)sc2n1	90%
O=C(COc1ccc(F)cc1)NCc1ccc2c(c1)CCN2C(=O)c1ccccc1	81%
CC(C)CCN(Cc1ccco1)C(=O)c1cc2c(s1)-c1ccccc1OC2	-4% (active)
COc1ccc(-n2nc3cc(C)c(NC(=O)c4ccc(-c5ccc(Cl)cc5)o4)cc3n2)cc1	45%
Cc1coc2cc3oc(=O)c(CCC(=O)NCc4ccccc4Cl)c(C)c3cc12	66%
COc1ccc(OC)c(NC(=O)c2nnn(CC(=O)Nc3ccc(C(C)C)cc3)c2N)c1	63%
CCCCOC(=O)c1ccc(NC(=O)Cc2coc3ccc(C(C)C)cc23)cc1	69%
Cc1ccc(C)c(OCCn2cc(C(=O)c3ccco3)c3ccccc32)c1	104%
CCOc1ccc(Nc2nc(Nc3ccc(OCC)cc3)nc(N3CCOCC3)n2)cc1	44% (active)
CCC1=C(c2ccc(C)cc2)S(=O)(=O)N=C1N1CCC(C(=O)Nc2ccccc2C(=O)OC)CC1	89%
CCOC(=O)C1CCN(c2nc3ccccc3nc2Cl)CC1	-24% (active)
O=C(O)CNCc1nc2ccccc2[nH]1	95%
COc1ccccc1NC(=O)CCN1CCC(C(N)=O)CC1	193%
COCCCNC(=O)c1sc2ncccc2c1-n1cccc1	75%
CCOc1cc(-c2ccc(OC(=O)c3ccc(OC)cc3)c(OC)c2)cc(=O)c2c(C)oc(C)c12	41% (active)
COc1ccc(S(=O)(=O)N2CCN(C(=O)c3cc(-c4ccc(Br)cc4)n[nH]3)CC2)cc1OC	73%
NNC1=NC2CS(=O)(=O)CC2S1 (centres undefined)	56%
Cc1nc2nc(NCc3cccc(Cl)c3)[nH]n2c(=O)c1Cc1ccccc1	78%
COc1cc(OC)c(Nc2c3c(nc4nc(-c5cccs5)nn24)CCCC3)cc1Cl	89%
Cc1cccc(C)c1Nc1c(-c2ccc(Cl)s2)nc2ncccn12	103%
CCSc1nnc(C2CCCN(CC(=O)NC3CCCCC3C)C2)n1CC (centres undefined)	74%

Compound	survival
CCc1[nH]nc2c1C(c1ccc(F)c(Oc3ccccc3)c1)C(C#N)=C(N)O2 (centres undefined)	80%
CCOc1ccc(C2C(=O)N(C3CCCCCC3)CC(=O)N2CCc2ccccc2)cc1OC (centres undefined)	88%
COc1ccccc1NC(=O)c1ccc(C)o1	61%
Cc1ccc(NC(=O)c2sc3nc4c(cc3c2N)CN(Cc2ccccc2)CC4)cc1	110%
COc1cccc(CNC(=O)CCc2nnc3n(C)c(=O)c4sccc4n23)c1	63%
Cc1ccc2c(=O)cc(C(=O)Nc3c(C(=O)Nc4cccc(Cl)c4)oc4ccccc34)oc2c1	36% (active)
CC(=O)Nc1ccc(NCc2cccs2)cc1	101%
Cc1nc2nc(NCc3ccccc3Cl)[nH]n2c(=O)c1Cc1ccccc1	83%
COc1ccc(CC(=O)NCc2ccc3c(c2)CCN3C(=O)c2ccccc2)cc1OC	82%
O=C(NCc1nc2ccccc2n1Cc1ccccc1Cl)c1ccccc1	97%
CCS(=O)(=O)c1ccccc1C(=O)N1CCN(c2nc3ccccc3s2)CC1	55%
Cc1ccc(Nc2cc(C(=O)NCc3cccs3)c3ccccc3n2)c(C)c1	72%
Cc1ccc(/C=C2\SC(=O)NC2=S)o1	33% (active)
O=C(CCCn1c(=O)c2cccn2c2ccccc21)NCCc1ccc(Cl)cc1	32% (active)
CCOc1ccccc1NS(=O)(=O)c1c(C(=O)OC)sc2cccc(F)c12	20% (active)
COc1ccc(CCn2nnnc2CN2CCN(Cc3ccccc3)CC2)cc1OC	82%
COc1ccccc1NC(=O)c1sc2cccc(Cl)c2c1Cl	64%
CCOc1ccc(/C=C/C(=O)Nc2sc3c(c2C(=O)OC)C(C(=O)OC)CC3)cc1 (centres undefined)	56%
S=c1nc(Cc2cccs2)[nH]c2ccccc12	100%
O=C(CSc1nnc(-c2ccc(Cl)cc2)o1)N1CCc2ccccc21	96%
CN(C(=O)CSc1nc2ccc(NC(=O)COc3ccc(F)cc3)cc2s1)c1ccccc1	73%
CC(OC(=O)CN1C(=O)COc2ccccc21)C(=O)NCc1cccs1 (centres undefined)	100%
Cc1ccccc1NC(=O)c1c(NC(=O)Cc2ccccc2)sc2c1CCC2	29% (active)
Cc1cc(C)n(-c2n[nH]c(=S)c3ccccc23)n1	81%
